Measured values taken from PubChem BioAssay AID631 (The Scripps Research Institute Molecular Screening Center, 2007).
About 810 (0.41%) of roughly 200,000 compounds were called active. Cut-off read from the data, not from the text of the source: active = activation above about 19%; inactive = the rest. For the sample, actives were picked, then their nearest neighbours and some compounds at random.

Target: Peroxisome proliferator-activated receptor gamma (Homo sapiens) (UniProt P37231)
Experiment: enhancers of SRC-1 binding to PPARgamma – biochemical, primary screen (AID 631);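 note: 0% = DMSO and 100% = reference agonist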
Settings: PPARgamma-SRC-1 coactivator recruitment biochemical assay; at 8 µM; stronger effect = higher value

Peroxisome proliferator-activated receptor gamma (Homo sapiens), sequence (P37231 whole entry, looked up): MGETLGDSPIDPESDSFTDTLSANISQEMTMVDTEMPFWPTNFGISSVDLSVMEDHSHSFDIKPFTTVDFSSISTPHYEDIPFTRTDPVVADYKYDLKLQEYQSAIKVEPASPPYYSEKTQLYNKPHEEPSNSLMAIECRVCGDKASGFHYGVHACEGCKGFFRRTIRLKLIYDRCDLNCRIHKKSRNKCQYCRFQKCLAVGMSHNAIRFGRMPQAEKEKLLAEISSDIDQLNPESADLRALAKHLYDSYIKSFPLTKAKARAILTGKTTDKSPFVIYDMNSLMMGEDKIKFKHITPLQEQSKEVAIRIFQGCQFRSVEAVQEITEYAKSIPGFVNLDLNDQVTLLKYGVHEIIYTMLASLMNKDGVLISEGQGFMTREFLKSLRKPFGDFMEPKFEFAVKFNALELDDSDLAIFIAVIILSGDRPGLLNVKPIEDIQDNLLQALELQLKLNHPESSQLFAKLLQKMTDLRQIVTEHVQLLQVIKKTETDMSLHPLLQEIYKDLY

activation, inactive:
C=C(C)CNC(=S)N/N=C/c1ccccc1OCC(=O)O 4.6%
C/C(=N\Nc1nc(N2CCOCC2)nc(N2CCOCC2)n1)c1ccc([N+](=O)[O-])cc1 1.7%
Cn1c(CO)cnc1SCc1ccccc1 6.4%
CCS(=O)(=O)Nc1cc(C(=O)OC)ccc1C(=O)OC 7%
Nc1nc(SCC(=O)NCCN2CCOCC2)nc2sc3c(c12)CCC3 6%
CCCN1CNC(=S)N(CCc2ccccc2)C1 4%
Cc1ccc(C(=O)Oc2coc(CSc3nnc(NC(=O)c4cccs4)s3)cc2=O)cc1C -0.6%
CCN(CC)CCCNC(=O)c1cc(-c2cccc(Cl)c2)on1 3.6%
Cc1ccc(C(=O)CNc2ccc(F)cc2)cc1 -3.3%
CCOc1cc(C2C(C(=O)OC(C)C)=C(C)NC3=C2C(=O)CCC3)cc([N+](=O)[O-])c1O (stereo not drawn) -1%
O=C1CN(C(=O)COC(=O)c2cnc(Cl)c(Cl)c2)c2ccccc2N1 8.3%
Cc1cc(C(F)(F)F)n2ncc(-c3ccccc3)c2n1 -0.8%
C=CCNC(=O)CSc1nc2sc(C)c(C)c2c(=O)[nH]1 1.1%
Cc1cc(Nc2ccccc2)n(C(=O)c2ccc(N)cc2)n1 3.5%
CC(C)N(Cc1ccccc1)C(=S)Nc1ccc(OC(F)F)cc1 -4.1%
O=C(NNc1cc(Cl)ccc1Cl)c1cccnc1Cl 5%
CCOc1ccc(CCNC(=O)CSc2cc(=O)n(C)c3ccc(Cl)cc23)cc1OCC 12%
COc1ccc(CCN=C2SCC(=O)N2Cc2ccccc2)cc1OC -0.6%
Cc1n[nH]c(=S)n1/N=C/c1ccc(Br)o1 7.5%
O=c1c2ccccc2c(-c2ccccc2)nn1Cc1ccccc1 1%
COc1cccc(CNC(=O)CCC2CCCN(C(=O)c3ccoc3C)C2)c1 (stereo not drawn) 11.7%
CCN(CC)c1ccc(C(=O)N/N=C(\C)c2cccc(OC)c2)cc1 9.4%
CCn1c(CNC(=O)c2ccco2)nnc1SCC(=O)Nc1cccc(F)c1 1.6%
Cc1cccc(C)c1NC(=O)C1(C)c2cccc[n+]2CC(=O)N1Cc1cccs1 (stereo not drawn) -2.9%
CCOc1ccc(N(CC(=O)NCCc2ccc(OC)cc2)S(C)(=O)=O)cc1 0.5%
CN(C)/C(=N\OC(=O)c1ccccc1)c1nonc1N 2.5%
COCCN(C(=O)c1ccccc1F)c1c(N)n(Cc2ccccc2)c(=O)[nH]c1=O -2.5%
Cc1cccc(OCc2ccc(C(=O)Nc3ccc(F)cc3)cc2)c1 8.1%
Cc1ccc2c(c1)C1CN(C)CCC1N2C(=O)c1ccccc1NS(=O)(=O)c1ccc(F)cc1C (stereo not drawn) 1.7%
O=C(CSCc1ccc(Cl)cc1)N1CCCCC1 2%
CC1CN(CCCOc2ccccc2-c2ccccc2)CC(C)O1 (stereo not drawn) 6.7%
COc1ccc(NS(=O)(=O)c2ccc(O)c(C(=O)OCC(=O)NC3CCCCC3)c2)cc1 4.7%
O=C(NCCOc1ccccc1F)Nc1ccc(Br)cc1 3.6%
CC(=O)Oc1ccc2c(C)c(CC(C)O)c(=O)oc2c1 (stereo not drawn) -0.8%
Cc1nc(-c2ccccc2)sc1C(=O)/C=C/c1ccccc1 -1.9%
O=C1CCCN1CCCNC(=S)Nc1ccc(F)c(Cl)c1 -5.5%
O=c1cc(O)c(-c2cccc(C(F)(F)F)c2)c(Cl)[nH]1 8%
COc1ccccc1CC(NC(C)=O)C(=O)NC1CCN(C(=O)Nc2ccccc2Cl)CC1 (stereo not drawn) 5.1%
COC(=O)NNC1=CC(=O)CC(C)(C)C1 5.4%
CCN1CCN(c2cc3nc(C)n(Cc4ccccc4)c(=O)c3cc2NC(=O)c2ccccc2F)CC1 3.9%
O=C(C1CCN(C2CCN(Cc3cccc4c3OCO4)CC2)CC1)N1CCOCC1 1.6%
COc1ccc(-c2nnco2)cc1OC -4%
COc1ccccc1CCNC(=O)CSc1nnc2ccc(-c3cccnc3)nn12 4.1%
COc1ccc(/C=C/C2=CC(C)(C)NC(=S)N2)c(OC)c1 -5.6%
COc1ccc(-n2c(C)cc(C(=O)COC(=O)c3cc(OC)c(OC)cc3NC(=O)c3cccs3)c2C)cc1 8.5%
O=C(Oc1ccc([N+](=O)[O-])cc1)c1ccc(Cl)c(S(=O)(=O)N2CCCCC2)c1 -9.6%
CCCNC(=O)c1c(Cl)cnn1-c1ccc(C)cc1 -0.9%
Cc1cccc(NC(=O)c2ccc3nsnc3c2)c1C 4.5%
Cc1cn(C)c(=O)n(C)c1=O 3.8%
Cc1cc2cc(CN(Cc3cccs3)Cc3nnnn3CC3CCCO3)c(=O)[nH]c2cc1C (stereo not drawn) -4.1%
COc1cc(C(=O)NCc2nnc(SCC(=O)Nc3nc4ccc(C)cc4s3)o2)cc(OC)c1OC 4.6%
CCOC(=O)c1ccccc1C(=O)N1CCOCCOCCOCC1 -0.2%

activation, active:
COc1ccc2c(Cl)c(-c3nnco3)sc2c1 24.2%
Cc1nc(-c2ccccc2)sc1-c1nc(-c2ccccc2)ncc1S(=O)(=O)c1ccccc1 19.3%
CCOc1cccc(C(=O)Nc2nnc(-c3cccs3)s2)c1 41.8%
Cn1c(=O)cc(SCC(=O)N2CCCC2)c2cc(Cl)ccc21 53.4%
CCOC(=O)C1CCN(C(=O)CSc2cc(=O)n(C)c3ccccc23)CC1 49.8%
Cc1ccc(C(=O)Nc2nnc(-c3cccs3)s2)cc1C 21.8%
COC(=O)c1[nH]c2ccc(Br)cc2c1NC(=O)Oc1ccccc1 20.2%
Nc1ccc(Nc2ccccc2)cc1 20.9%
CC(=O)c1sc2nc(SCC(=O)N3CCCCC3)[nH]c(=O)c2c1C 19.1%
CSc1c(SCc2ccccc2)cnn(Cc2ccccc2)c1=O 24%
O=C(Oc1ccccc1)Oc1ccc2c(c1)oc(=O)c1ccccc12 33.7%
